Data taken from PubChem BioAssay (Tox21).
Values without a mark were called inactive. Inconclusive results are not listed. Where a call stands in place of a potency, no number is given. Calls of active or inactive are those of the source. Unless noted, calls come from the whole dose curve.

Key:
[1] = G protein-coupled receptor (GPCR) small molecule agonists, calcium flux assay: HEK293 wild type cell line counter screen (AID 1920065)
Method in brief: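 Calcium-sensitive dye, loaded 1 h at 37 C into cells cultured 18 h, reports compound-evoked calcium release as fluorescence (Ex/Em 480/540), measured over 3 min. Agonist mode; 15-point titrations, triplicate.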

[2] = p53 small molecule agonists, cell-based qHTS assay with human liver microsomes (AID 1963577)
Method in brief: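 Fluorescence of the beta-lactamase reporter in p53RE-bla cells, detected with LiveBLAzer substrate (2 h, room temperature, dark), served as the read-out after 16 h compound exposure at 37 C with human liver microsomes and NADPH, each 0.5 mg/mL final.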

[3] = p53 small molecule agonists, cell-based qHTS assay with rat liver microsomes (AID 1963578)
Method in brief: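 Cells carrying a p53 response element–beta-lactamase reporter were plated and rested 5 h, then dosed with compound in DMSO plus rat liver microsomes and NADPH, each at 0.5 mg/mL final. After 16 h at 37 C, LiveBLAzer substrate was added for 2 h.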

[4] = p53 small molecule agonists, cell-based qHTS assay with rat liver microsomes: qHTS cell viability counter screen (AID 1963580); note: nearly all actives have a fitted effect of over 45% in size
Method in brief: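 Viability is assessed in parallel with the p53 reporter read: HCT-116 p53RE-bla cells receive compounds plus rat microsomes and NADPH (0.5 mg/mL final apiece), incubate 16 h at 37 C, and then CellTiter-Glo luminescence is recorded.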

[5] = target: 5-hydroxytryptamine receptor 2A (Homo sapiens) (UniProt P28223); assay: 5-hydroxytryptamine receptor 2A (HTR2A) small molecule agonists, cell-based qHTS assay (AID 1963587); note: nearly all actives have a fitted effect of over 30% in size; note: potency is the fitted concentration of half-maximal effect
Chain of 5-hydroxytryptamine receptor 2A (Homo sapiens) (P28223 whole entry, looked up): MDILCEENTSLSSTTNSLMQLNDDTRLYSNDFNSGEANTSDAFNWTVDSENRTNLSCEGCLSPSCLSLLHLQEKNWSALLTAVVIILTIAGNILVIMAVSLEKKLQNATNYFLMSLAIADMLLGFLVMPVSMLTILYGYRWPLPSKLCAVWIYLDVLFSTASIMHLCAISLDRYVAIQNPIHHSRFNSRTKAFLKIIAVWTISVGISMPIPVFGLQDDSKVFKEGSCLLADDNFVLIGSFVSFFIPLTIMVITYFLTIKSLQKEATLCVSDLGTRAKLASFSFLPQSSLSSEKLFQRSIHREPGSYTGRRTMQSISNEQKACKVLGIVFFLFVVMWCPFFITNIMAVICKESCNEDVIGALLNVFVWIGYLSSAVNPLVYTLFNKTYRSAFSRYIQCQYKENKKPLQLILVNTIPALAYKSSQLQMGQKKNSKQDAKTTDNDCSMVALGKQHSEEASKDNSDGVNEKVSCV
Method in brief: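 CHO cells stably expressing human HTR2A, plated 18 h, loaded with calcium dye 1 h at 37 C. Agonist mode: compounds added and intracellular calcium fluorescence recorded kinetically for 2 min at 1 sec intervals.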

[6] = target: Muscarinic acetylcholine receptor M1 (Homo sapiens) (UniProt P11229); assay: Cholinergic receptor muscarinic 1 (CHRM1) small molecule antagonists, cell-based qHTS assay (AID 1963588); note: nearly all actives have a fitted effect of over 40% in size
Chain of Muscarinic acetylcholine receptor M1 (Homo sapiens) (P11229 whole entry, looked up): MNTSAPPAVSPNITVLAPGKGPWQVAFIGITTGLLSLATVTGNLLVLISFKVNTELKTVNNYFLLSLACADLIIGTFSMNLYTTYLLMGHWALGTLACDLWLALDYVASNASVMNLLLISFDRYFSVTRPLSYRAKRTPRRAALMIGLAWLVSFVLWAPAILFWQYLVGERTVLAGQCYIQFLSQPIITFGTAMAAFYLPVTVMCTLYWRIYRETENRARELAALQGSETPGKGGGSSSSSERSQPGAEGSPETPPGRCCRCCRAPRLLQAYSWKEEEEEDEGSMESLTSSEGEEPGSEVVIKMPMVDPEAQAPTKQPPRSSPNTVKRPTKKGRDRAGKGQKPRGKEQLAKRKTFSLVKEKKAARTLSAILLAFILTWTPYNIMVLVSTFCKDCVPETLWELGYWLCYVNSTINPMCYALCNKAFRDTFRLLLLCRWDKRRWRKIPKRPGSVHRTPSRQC
Method in brief: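 CHRM1-CHO calcium-flux assay, antagonist mode. Cells were seeded 18 h, dye-loaded 1 h at 37 C and given compound for 5 min at RT, then acetylcholine was added at 50nM. FDSS fluorescence was read 3 min; 15 concentrations, three runs.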

[7] = target: Beta-2 adrenergic receptor (Homo sapiens) (UniProt P07550); assay: Adrenergic beta2 receptor (ADRB2) small molecule antagonists, cell-based qHTS assay (AID 1963592); note: series mostly up to about 92 µM; nearly all actives have a fitted effect of over 50% in size
Chain of Beta-2 adrenergic receptor (Homo sapiens) (P07550 whole entry, looked up): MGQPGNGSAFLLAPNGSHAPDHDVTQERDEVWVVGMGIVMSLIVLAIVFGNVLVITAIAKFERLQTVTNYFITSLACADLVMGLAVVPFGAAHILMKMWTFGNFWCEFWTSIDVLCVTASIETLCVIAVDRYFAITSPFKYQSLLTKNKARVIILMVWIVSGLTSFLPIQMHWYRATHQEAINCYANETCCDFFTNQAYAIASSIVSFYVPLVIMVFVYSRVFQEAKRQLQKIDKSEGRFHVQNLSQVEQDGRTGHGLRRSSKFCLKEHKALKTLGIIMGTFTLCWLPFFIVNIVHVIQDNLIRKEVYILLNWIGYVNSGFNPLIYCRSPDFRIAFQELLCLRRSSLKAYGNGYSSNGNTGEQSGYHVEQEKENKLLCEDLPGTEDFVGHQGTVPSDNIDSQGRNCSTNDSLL
Method in brief: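 Cells (CHO, stable ADRB2 overexpression) incubated 18-20hr at 37C; compounds added from DMSO; agonist mix (1nM isoproterenol, 100uM IBMX, 25uM Ro-20-1724) added; 0.5hr RT; d2-cAMP and anti-cAMP-cryptate added; 1hr RT; 665/615 nm read.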

[8] = target: D(2) dopamine receptor (Homo sapiens) (UniProt P14416); assay: Dopamine D2 receptor (DRD2) small molecule antagonists, cell-based qHTS assay (AID 1963595; active = well fitted inhibition curve with a large enough effect in the signal ratio in the repeat runs, with a control signal flat; the % refers to the signal ratio; note: potency is the fitted concentration of half-maximal effect)
Chain of D(2) dopamine receptor (Homo sapiens) (P14416 whole entry, looked up): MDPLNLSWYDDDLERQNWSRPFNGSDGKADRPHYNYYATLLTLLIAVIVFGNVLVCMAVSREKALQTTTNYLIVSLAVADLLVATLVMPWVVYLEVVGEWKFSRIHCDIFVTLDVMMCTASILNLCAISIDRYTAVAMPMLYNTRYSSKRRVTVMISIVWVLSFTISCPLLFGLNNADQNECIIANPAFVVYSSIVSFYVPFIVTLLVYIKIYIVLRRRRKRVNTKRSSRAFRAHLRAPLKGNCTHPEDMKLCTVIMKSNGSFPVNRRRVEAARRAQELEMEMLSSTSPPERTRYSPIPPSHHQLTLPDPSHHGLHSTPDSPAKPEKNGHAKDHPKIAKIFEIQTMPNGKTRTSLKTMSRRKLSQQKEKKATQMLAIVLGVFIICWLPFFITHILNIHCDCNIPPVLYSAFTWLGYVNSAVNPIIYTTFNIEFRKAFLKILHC
Method in brief: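 In this cell-based antagonist screen, compounds act for 10 min at room temperature before a 30 min challenge with 12 nM quinpirole and 200 nM NKH477. cAMP is quantified by HTRF competition in DRD2-HEK293 cells containing 0.1 mM Ro20-1724.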

[9] = Nuclear factor erythroid 2-related factor 2/antioxidant responsive element (Nrf2/ARE) small molecule agonists: luciferase reporter gene qHTS assay in human keratinocytes (AID 1919969); note: nearly all actives have a fitted effect of over 35% in size; note: potency is the fitted concentration of half-maximal effect
[10] = target: Gonadotropin-releasing hormone receptor (Homo sapiens) (UniProt P30968); assay: Human gonadotropin-releasing hormone receptor (GnRHR) small molecule agonists, calcium flux assay in GnRHR-HEK293 cells (AID 1920063); note: nearly all actives have a fitted effect of over 35% in size
Chain of Gonadotropin-releasing hormone receptor (Homo sapiens) (P30968 whole entry, looked up): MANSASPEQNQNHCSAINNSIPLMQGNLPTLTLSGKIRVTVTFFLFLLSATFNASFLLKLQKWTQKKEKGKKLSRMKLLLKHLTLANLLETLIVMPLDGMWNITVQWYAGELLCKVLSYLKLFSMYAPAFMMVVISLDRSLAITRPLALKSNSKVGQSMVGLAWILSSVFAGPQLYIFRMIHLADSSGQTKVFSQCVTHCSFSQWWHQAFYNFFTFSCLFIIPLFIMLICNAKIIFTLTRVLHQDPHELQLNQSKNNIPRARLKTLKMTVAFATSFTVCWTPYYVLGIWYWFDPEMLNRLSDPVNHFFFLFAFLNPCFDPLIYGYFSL
Method in brief: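 We seeded human GnRHR-expressing HEK293 cells for 18 hours, loaded them with calcium dye for an hour at 37 C, added test compounds, and recorded fluorescence intensity kinetically for three minutes.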

[11] = target: KiSS-1 receptor (Homo sapiens) (UniProt Q969F8); assay: Human kisspeptin (KISS1R) small molecule agonists, calcium flux assay in KISS1R-HEK293 cells (AID 1920064; active = well fitted activation curve with a large enough effect in the repeat runs)
Chain of KiSS-1 receptor (Homo sapiens) (Q969F8 whole entry, looked up): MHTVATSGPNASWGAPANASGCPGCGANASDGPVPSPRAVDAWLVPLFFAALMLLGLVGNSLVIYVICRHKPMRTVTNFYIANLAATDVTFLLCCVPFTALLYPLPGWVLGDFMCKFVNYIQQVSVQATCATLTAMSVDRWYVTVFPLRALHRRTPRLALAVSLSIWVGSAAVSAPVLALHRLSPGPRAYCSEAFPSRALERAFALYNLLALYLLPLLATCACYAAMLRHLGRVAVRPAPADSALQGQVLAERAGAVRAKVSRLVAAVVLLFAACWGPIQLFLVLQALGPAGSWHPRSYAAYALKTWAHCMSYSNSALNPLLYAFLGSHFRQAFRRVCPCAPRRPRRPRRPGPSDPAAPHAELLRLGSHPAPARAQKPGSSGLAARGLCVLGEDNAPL
Method in brief: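 Kinetic calcium assay, 1 s sampling over 3 min at Ex/Em 480/540, in HEK293 cells engineered with human KISS1R; compounds delivered in DMSO after 1 h dye loading.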

[12] = p53 small molecule agonists, cell-based qHTS assay with human liver microsomes: qHTS cell viability counter screen (AID 1963579); note: nearly all actives have a fitted effect of over 45% in size; note: potency is the fitted concentration of half-maximal effect
Method in brief: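 Cytotoxicity counter screen: p53RE-bla, 4,000 cells/well; 5 h settle, 37 C/5% CO2; cpd + HLM 0.5 mg/mL + NADPH 0.5 mg/mL (final); 16 h, 37 C; CellTiter-Glo, 30 min RT, luminescence.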

[13] = p53 small molecule agonists, cell-based qHTS assay: qHTS cell viability counter screen (AID 1963581); note: nearly all actives have a fitted effect of over 45% in size; note: potency is the fitted concentration of half-maximal effect
Method in brief: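 Following 5 h attachment, HCT-116 p53RE-bla cells took up compound for 16 h at 37 C; the reporter was read with B/G FRET substrate (2 h RT), and viability then via CellTiter-Glo ATP luminescence.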

[14] = p53 small molecule agonists, cell-based qHTS assay (AID 1963582; active = well fitted activation curve with a large enough effect in the signal ratio in the repeat runs, not every such curve was filed as active; the % refers to the signal ratio)
Method in brief: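 In this cell-based concentration-response screen, a p53 response element drives beta-lactamase; cells received DMSO-borne compounds after 5 h culture and were incubated a further 16 h before FRET substrate development.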

[15] = target: 5-hydroxytryptamine receptor 2A (Homo sapiens) (UniProt P28223); assay: 5-hydroxytryptamine receptor 2A (HTR2A) small molecule antagonists, cell-based qHTS assay (AID 1963586); note: nearly all actives have a fitted effect of over 45% in size; note: potency is the fitted concentration of half-maximal effect
Method in brief: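 Antagonist-mode intracellular calcium assay: DOI (4 nM) added after 5 min compound pre-incubation at room temperature to dye-loaded HTR2A-CHO cells. Fluorescence followed for 3 min, sampled every second.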

[16] = target: Muscarinic acetylcholine receptor M1 (Homo sapiens) (UniProt P11229); assay: Cholinergic receptor muscarinic 1 (CHRM1) small molecule agonists, cell-based qHTS assay (AID 1963589); note: nearly all actives have a fitted effect of over 35% in size
Method in brief: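 Measures agonist-induced intracellular calcium rise. Stable human CHRM1 CHO line, 1 h dye load at 37 C, compounds from DMSO, kinetic fluorescence read.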

[17] = cAMP Responsive Elements (CRE) small molecule agonists, cell-based qHTS assay (AID 1963590)
Method in brief: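 A CRE-responsive beta-lactamase reporter in HEK 293T cells was used. Treatment ran 3 h at 37 C; detection used LiveBLAzer B/G FRET substrate for 2 h at room temperature.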

[18] = cAMP Responsive Elements (CRE) small molecule antagonists, cell-based qHTS assay (AID 1963591; active = well fitted inhibition curve with a large enough effect in the signal ratio in the repeat runs, not every such curve was filed as active; the % refers to the signal ratio)
Method in brief: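 HEK293T cells carrying a CRE-driven beta-lactamase reporter receive compound and NKH477 (0.25 uM final) for 3 h. Fluorescence from LiveBLAzer B/G FRET substrate is read after 2 h at room temperature.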

[19] = target: Beta-2 adrenergic receptor (Homo sapiens) (UniProt P07550); assay: Adrenergic beta2 receptor (ADRB2) small molecule agonists, cell-based qHTS assay (AID 1963593);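 note: CHO cells stably overexpressing human ADRB2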
Method in brief: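 CHO cells stably over-expressing ADRB2 were plated overnight at 37C, then dosed with compounds plus a stimulation mix containing 100uM IBMX and 25uM Ro-20-1724 for 0.5hr at room temperature. cAMP was measured by HTRF competition, 1hr.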

[20] = target: D(2) dopamine receptor (Homo sapiens) (UniProt P14416); assay: Dopamine D2 receptor (DRD2) small molecule agonists, cell-based qHTS assay (AID 1963594); note: nearly all actives have a fitted effect of over 35% in size
Method in brief: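 HEK293 cells stably expressing human DRD2, pre-treated with PDE inhibitor Ro20-1724 (0.1 mM final) and compound 10 min at room temperature, then stimulated with NKH477 (200nM […]) for 30 min. cAMP read by HTRF (665/620 nm).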

Row | SMILES | Potency [1] | Potency [2] | Potency [3] | Potency [4] | Potency [5] | Potency [6] | Potency [7] | Potency [8] | Potency [9] | Potency [10] | Potency [11] | Potency [12] | Potency [13] | Potency [14] | Potency [15] | Potency [16] | Potency [17] | Potency [18] | Potency [19] | Potency [20]
1 | CCCCN1C(=O)[C@@H]([C@H](O)C2CCCCC2)NC(=O)C12CCN(Cc1ccc(Oc3ccc(C(=O)O)cc3)cc1)CC2 | inactive | inactive | inactive | inactive | 24.5 µM (active) | inactive | inactive | inactive | – | – | – | – | – | – | – | – | – | – | – | –
2 | O=S(=O)(O)c1cc(S(=O)(=O)O)c2c(N=Nc3ccccc3)c(O)ccc2c1 | inactive | inactive | inactive | inactive | inactive | inactive | – | – | inactive | inactive | inactive | inactive | inactive | inactive | inactive | inactive | inactive | inactive | inactive | –
3 | CC1=NN(c2ccc(S(=O)(=O)O)cc2)C(=O)C1N=Nc1ccccc1 (configuration not stated) | inactive | inactive | inactive | inactive | inactive | inactive | inactive | inactive | inactive | inactive | inactive | inactive | inactive | inactive | inactive | – | inactive | – | – | inactive
4 | CCCCCCCCCCCCCCCS(=O)(=O)Oc1ccccc1 | inactive | inactive | inactive | inactive | inactive | inactive | inactive | inactive | inactive | inactive | inactive | inactive | inactive | inactive | inactive | inactive | – | inactive | – | inactive
5 | Cc1ccc(O)c(C(C)(C)C)c1 | inactive | inactive | inactive | inactive | – | inactive | inactive | inactive | inactive | inactive | inactive | inactive | inactive | inactive | 33.4 µM (active) | – | – | – | inactive | inactive
6 | Oc1ccc(CCNCCCCCCNCCc2ccccc2)cc1O | inactive | inactive | inactive | inactive | inactive | inactive | inactive | 8.41 µM (active) | inactive | inactive | inactive | inactive | inactive | inactive | – | – | – | inactive | – | inactive
7 | CCCCCCCCCCCCN1CCCC1=O | inactive | inactive | inactive | inactive | inactive | inactive | inactive | inactive | inactive | inactive | inactive | inactive | inactive | inactive | inactive | inactive | – | inactive | inactive | inactive
8 | Cc1cc([N+](=O)[O-])ccc1N | inactive | inactive | inactive | inactive | inactive | inactive | inactive | inactive | inactive | inactive | inactive | inactive | inactive | inactive | inactive | inactive | inactive | inactive | inactive | inactive
9 | CCOc1nc2cccc(C(=O)OC(C)OC(=O)OC3CCCCC3)c2n1Cc1ccc(-c2ccccc2-c2nn[nH]n2)cc1 (configuration not stated) | inactive | inactive | inactive | – | – | inactive | – | inactive | – | – | – | 12.9 µM (active) | 14.5 µM (active) | – | – | inactive | – | – | – | inactive
10 | CN(C)c1ccc(SC#N)cc1 | inactive | inactive | inactive | inactive | – | inactive | inactive | – | 24.3 µM (active) | inactive | inactive | inactive | inactive | inactive | inactive | inactive | inactive | inactive | inactive | inactive
11 | Cc1cccc(Br)c1 | inactive | inactive | inactive | inactive | inactive | – | inactive | inactive | 24.5 µM (active) | inactive | inactive | 20.6 µM (active) | – | – | inactive | inactive | – | – | inactive | inactive
12 | O=C(NCc1ncc(C(F)(F)F)cc1Cl)c1c(Cl)cccc1Cl | inactive | inactive | inactive | inactive | inactive | inactive | – | inactive | inactive | inactive | inactive | inactive | inactive | – | inactive | inactive | – | inactive | – | inactive
13 | CCCCCCCC/C=C\CCCCCCCC(=O)N(CCO)CCO | inactive | inactive | inactive | inactive | – | inactive | inactive | inactive | inactive | inactive | inactive | inactive | – | – | inactive | inactive | inactive | inactive | inactive | inactive
14 | Cc1cccc(O)c1N | inactive | inactive | inactive | inactive | inactive | inactive | inactive | inactive | 30.9 µM (active) | inactive | inactive | inactive | – | inactive | – | – | – | inactive | – | inactive
15 | COc1cc2ncnc(Nc3ccc(F)c(Cl)c3)c2cc1OCCCN1CCOCC1 | inactive | inactive | inactive | inactive | inactive | inactive | inactive | 29.8 µM (active) | inactive | inactive | inactive | inactive | – | – | inactive | inactive | – | – | inactive | inactive
